Test results published in PubChem BioAssay (Tox21).
Results filed as inconclusive are left out. A call without a number means that no potency is given here. Values without a mark were called inactive. Activity calls are given as the source filed them. Calls follow the shape of the full dose curve.

assay: qHTS assay to identify small molecule agonists of the AP-1 signaling pathway - cell viability counter screen (AID 1159525); settings: ME-180 (cervical carcinoma) AP-1-bla cells viability, ATP luminescence, 5 h; series mostly up to 76.8 µM; also: nearly all actives have a fitted effect of over 55% in size
Text: National Center for Advancing Translational Sciences [NCATS]
NIH Chemical Genomics Center [NCGC]
U.S. Environmental Protection Agency [EPA]
National Institutes of Environmental Health Sciences [NIEHS]
National Toxicology Program [NTP]
U.S. Food and Drug Administration [FDA]
Activator protein-1 (AP-1), a transcription factor, plays an important role in tumor genesis by regulating genes involved in cell proliferation, differentiation, apoptosis, and angiogenesis. AP-1 activity is induced by a complex network of signaling pathways that involves extracellular signals, such as growth factors. The AP-1 protein complex formed from c-Fos and c-Jun binding to the AP-1 response element results in transcriptional activation of genes containing such elements within their promoter.
Low molecular weight molecules have been discovered and developed to modulate various components of these signaling pathways, for example, MAP kinase inhibitors. However, many points of pathway modulation remain untested due to the lack of chemical probes making this signaling locus of general interest.
Using a beta-lactamase reporter-gene under control of the AP-1 response element, a cell-based assay [CellSensor(TM) AP-1-bla ME-180 developed by Invitrogen Corp.] was used to measure EGF-induced signaling. The Tox21 10K library compounds were measured for their ability to positively modulate the action of EC50 EGF on reporter gene activity. Compounds were screened in a 15-pt titration series in 1536-well format. The cytotoxicity of the Tox21 compound library against this cell line was tested in parallel by measuring the intra cellular ATP content in the same wells.
Tox21 Assay Protocol Summary:
2500 cells/5uL in Opti-MEM medium containing 0.5% dialyzed FBS, 0.1 mM NEAA, 1 mM sodium pyruvate and 10 mM HEPES was dispensed into 1536-well black wall/clear bottom plates using a Multidrop dispenser and cells were cultured at 37 degrees Celsius overnight. Next day 23 nL of compounds dissolved in DMSO, positive controls or DMSO were delivered to each well using a pin tool. The plates were incubated at 37 degrees Celsius for 5 hours. 1 uL of LiveBLAzerTM B/G FRET substrate (Solution A+B+C+D) was added to each well using a Flying Reagent Dispenser. After incubated at room temperature for 2.5 hours the plates were measured on an EnVision plate reader at Excitation 405nm, Emission1=460nm and Emission 2=530nm. The %Activity was determined from the ratio of 460nm/530nm.
After the plates were read for Beta-Lactamase assay on Envision; 3 ul Cell Titer Glo (Promega) was added to measure the cytotoxicity and the plates were then incubated at RT in dark for 30 min. The luminescence was read on ViewLux (Perkin Elmer, Shelton, CT) using 6 sec exposure. ViewLux data was expressed as relative luminescence units.
For primary data analysis, raw plate reads for each titration point were first normalized relative to […] EGF control (100%) and DMSO only wells (basal, 0%).
For primary data analysis for viability assay, raw plate reads for each titration point were first normalized Tetra n-octyl ammonium bromide control (-100%) and DMSO (control, 100%).
Potency is read from the fitted curve at half-maximal effect.

SMILES	Potency	viability change, negative = cytotoxic
Clc1ccc(Nc2nnc(Cc3ccncc3)c3ccccc23)cc1	inactive	
CCC(C)(C)OC	inactive	
C[C@@H]1CC(=O)NN=C1c1ccc(NN=C(C#N)C#N)cc1	inactive	
Cc1cc(=O)c2c(O)c3c(O)cc(=O)c4c3c3c(cc(O)c1c23)C(C)(C)C=4O		5.76% [at 15.8 µM]
CO[C@]1(NC(=O)CSC(F)F)C(=O)N2C(C(=O)O)=C(CSc3nnnn3CCO)CO[C@H]21	inactive	
CCCCCCNC(=O)n1cc(F)c(=O)[nH]c1=O	inactive	
CC1(C)S[C@@H]2[C@H](NC(=O)C(c3ccccc3)S(=O)(=O)O)C(=O)N2[C@H]1C(=O)O (stereo not given in full)	inactive	
C1COC1	inactive	
CCOC(=O)C1=C(C)NC(C)=C(C(=O)OC)C1c1cccc(Cl)c1Cl (stereo not given)	inactive	
COC(=O)CCS	inactive	
CC1(C)O[C@@H]2C[C@H]3[C@@H]4C[C@H](F)C5=CC(=O)C=C[C@]5(C)[C@H]4[C@@H](O)C[C@]3(C)[C@]2(C(=O)CO)O1	inactive	
CN1C(=O)OC(C)(C)C1=O	inactive	
NC(=O)c1ccncc1	inactive	
C1C[C@@H]2[C@H]3CC[C@H](C3)[C@@H]2C1	inactive	
C[C@H]1c2cccc(O)c2C(O)=C2C(=O)[C@]3(O)C(O)=C(C(N)=O)C(=O)[C@@H](N(C)C)[C@@H]3[C@@H](O)[C@@H]21	inactive	
OC(CCN1CCCC1)(c1ccccc1)C1CCCCC1 (stereo not given)	inactive	
O=[N+]([O-])c1cc(C2CCCCC2)c(O)c([N+](=O)[O-])c1	inactive	
O=Cc1c2ccccc2c(Cl)c2ccccc12	inactive	
CCn1cc(C(=O)O)c(=O)c2cc(F)c(N3CCNCC3)cc21	inactive	
Cc1ccccc1N=C(N)Nc1ccccc1C	inactive	

SMILES	Potency	viability change, negative = cytotoxic
Brc1cc(Br)c(Oc2cc(Br)c(Br)cc2Br)cc1Br	inactive	
CC(=O)c1ccc([N+](=O)[O-])cc1	inactive	
C=C1CCC2CC1C2(C)C (stereo not given)	inactive	
CCC(=O)OC	inactive	
NC1[C@H]2CN(c3nc4c(cc3F)c(=O)c(C(=O)O)cn4-c3ccc(F)cc3F)C[C@@H]12 (stereo not given in full)	inactive	
c1cc(N(CC2CO2)CC2CO2)ccc1Cc1ccc(N(CC2CO2)CC2CO2)cc1 (stereo not given)	inactive	
COc1cc(C(=O)NC2CCN(C)CC2)ccc1Nc1ncc2c(n1)N(C1CCCC1)CC(F)(F)C(=O)N2C	6.34 µM (active)	
CCCCCC[C@@H](O)C/C=C\CCCCCCCC(=O)OCC(O)CO (stereo not given in full)	inactive	
O=C(/C=C/c1ccccc1)OCCc1ccccc1	inactive	
CCOC(C)=O	inactive	
COC(=O)CS	inactive	
CC(=O)c1cc2ccccc2s1	inactive	
CC(C)=CCC1C(=O)N(c2ccccc2)N(c2ccccc2)C1=O	inactive	
C[C@@H](O)[C@H]1C(=O)N2C(C(=O)O)=C([C@H]3CCCO3)S[C@H]12	inactive	
CC1=Nc2ccc3ccccc3c2C1(C)C	inactive	
CC(CC1c2ccccc2CCc2ccccc21)CN(C)C (stereo not given)	inactive	
COc1cc(N)c(Cl)cc1C(=O)NC1CCN(CCCOc2ccc(F)cc2)CC1OC (stereo not given)	inactive	
CC(=O)OCCN(CCOC(C)=O)c1ccc(N=Nc2ccc([N+](=O)[O-])cc2C#N)cc1	inactive	
O=C(/C=C/c1ccc(O)c(O)c1)O[C@@H]1C[C@@](OC(=O)/C=C/c2ccc(O)c(O)c2)(C(=O)O)C[C@@H](O)[C@@H]1O	inactive	
O=C1c2ccccc2C(=O)C1(O)O	inactive	
